Many of the other results were omitted from the sample, so hits are more common in it than they were.
STK33 inh: blocks human STK33 kinase activity | Q9BYT3 | inhibition, % at 12.5 µM | 27,000 compounds, 0.44% hits | ADP-Glo luminescence, MBP substrate; in the data active = inhibition above about 20%
Target sequence (Q9BYT3 whole entry, looked up): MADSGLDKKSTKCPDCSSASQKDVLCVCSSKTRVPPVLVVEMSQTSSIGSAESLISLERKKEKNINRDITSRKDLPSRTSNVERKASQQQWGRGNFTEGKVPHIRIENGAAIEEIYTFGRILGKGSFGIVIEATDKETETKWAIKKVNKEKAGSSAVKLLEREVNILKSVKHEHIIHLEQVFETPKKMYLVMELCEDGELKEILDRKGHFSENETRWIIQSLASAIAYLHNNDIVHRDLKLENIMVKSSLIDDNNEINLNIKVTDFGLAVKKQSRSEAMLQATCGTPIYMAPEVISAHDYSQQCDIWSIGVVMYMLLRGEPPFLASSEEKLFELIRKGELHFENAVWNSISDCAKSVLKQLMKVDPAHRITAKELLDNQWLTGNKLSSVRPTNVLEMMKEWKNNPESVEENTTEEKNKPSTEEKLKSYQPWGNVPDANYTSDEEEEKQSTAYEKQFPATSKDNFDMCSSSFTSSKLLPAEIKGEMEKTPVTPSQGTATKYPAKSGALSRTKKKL
NOMO-1 viab: STK33 inhibitor candidate reducing NOMO-1 cell viability; NOMO-1 AML viability, CellTiter-Glo luminescence, 72 h; inhibition, % (concentration not given with the values); 37,000 compounds, 7.5% hits; in the data active = inhibition above about 80%
PD-1 reversal: reversal of PD-1 mediated T-cell inhibition; activation, % (concentration not given with the values); primary human CD4 T cells, PD-L1 beads, CellTiter-Glo 96 h; 29,000 tested, under 10 active; call rule not given here;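 also: 0% = median vehicle wells and 100% = positive control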
Active calls of the source: *; ? = inconclusive; nt = no result given; ! = repeats disagree.

SMILES	STK33 inh	NOMO-1 viab	PD-1 reversal
Cc1csc2sc(COC(=O)Nc3ccccc3)c(C)c12	nt	120*	0
CCOC(=O)c1sc(SCc2ccccc2)c2c1-c1sccc1N(C)S2(=O)=O	nt	-18	-1
COC(=O)c1c(-c2c(Cl)cccc2Cl)noc1NC(=O)NCc1ccccc1	nt	104*	-1
C[C@@H]1CCCCO[C@H](CN(C)Cc2ccc(C(F)(F)F)cc2)[C@@H](C)CN([C@H](C)CO)C(=O)c2cc(NC(=O)CCCCCC(=O)Nc3ccccc3N)ccc2O1	nt	131*	-1
C[C@@H]1CN([C@H](C)CO)C(=O)Cc2cc(NS(=O)(=O)c3ccc(Cl)cc3)ccc2O[C@H]1CN(C)CC1CCCCC1	2	127*	-1
C[C@H]1CN([C@@H](C)CO)C(=O)c2cccc(NC(=O)Nc3ccc(C(F)(F)F)cc3)c2O[C@@H]1CN(C)Cc1ccc(-c2ccccc2)cc1	-1	85*	-5
CCOc1ccc(NC(=O)Cn2nc([N+](=O)[O-])cc2C)cc1	3	-5	nt
O=[N+]([O-])c1cccc(NC(=S)NCc2cn(-c3ccccc3)nc2-c2ccccc2)c1	1	97*	0
CC1(C)CC(NC(=O)N2c3ccccc3CCc3ccccc32)CC(C)(C)N1	nt	-24	-1
NC(=O)c1ccc(N2CCN(C(c3ccccc3)c3ccccc3)CC2)nc1	nt	109*	-3
O=S(=O)(C1=CC23CCCC2(C=C(S(=O)(=O)c2ccc(Cl)cc2)C3)C1)c1ccc(Cl)cc1 (stereo not drawn)	nt	-6	-1
CCN(CC)C(=S)Oc1ccc(C#N)cc1	nt	13	-1
C[C@@H]1O[C@@H](O[C@@H]2C=C(CO)[C@H]3[C@H](O[C@@H]4O[C@H](CO)[C@@H](O)[C@H](O)[C@H]4O)OC=C[C@H]32)[C@H](O)[C@H](O)[C@H]1OC(=O)/C=C/c1ccccc1	-4	-9	2
O=c1c(OC2OCC(O)C(O)C2O)c(-c2ccc(O)c(O)c2)oc2cc(O)cc(O)c12 (stereo not drawn)	2	nt	nt
CCN(C(=S)Nc1ccc(C)cc1)c1ccccc1	-2	11	-3
Cc1cc(NC(=O)c2cc3nc(-c4cccs4)cc(C(F)(F)Cl)n3n2)n(-c2ccccc2)n1	7	?	nt
O=C(NC(Cc1ccc(O)cc1)C(=O)O)c1ccccc1 (stereo not drawn)	0	nt	nt
COc1ccc(NC(=O)CSc2nnc(-c3ccc(NC(=O)c4ccc(C)cc4)cc3)n2C)cc1Cl	-2	50	2
O=C(NCc1ccccn1)c1cccnc1SCCS(=O)(=O)c1ccc(C(F)(F)F)cn1	nt	38	-13
CC(C(=O)N1CCN(C)CC1)N(c1ccc(Oc2ccccc2)cc1)S(C)(=O)=O (stereo not drawn)	2	31	nt
Cc1cc(Br)ccc1NC(=O)CSc1ncn(-c2ccccc2)n1	-1	43	4
COc1ccc(C(NC(=O)c2cccnc2)c2cc(Cl)c3cccnc3c2O)cc1OC (stereo not drawn)	-2	109*	nt
Fc1ccc(Nc2nc3ccccc3nc2Nc2ccc(F)cc2)cc1	nt	135*	-7
CCOC(=O)c1c(NC(=O)c2ccc(-c3ccccc3[N+](=O)[O-])o2)sc2c1CCCC2	-1	-10	0
O=C(c1ccccc1)c1ccc2nc(-c3cccc(NC(=O)C4CCCO4)c3)[nH]c2c1 (stereo not drawn)	7	100*	0
SMILES	STK33 inh	NOMO-1 viab	PD-1 reversal
Cc1cc(SCC(=O)Nc2sc3c(c2C#N)CCCC3)nc2ccccc12	0	1	2
C[C@@H]1CN([C@H](C)CO)C(=O)Cc2cc(NC(=O)Nc3ccc(F)cc3)ccc2O[C@@H]1CN(C)Cc1ccc(Cl)c(Cl)c1	3	114*	-10
COc1ccc(S(=O)(=O)N(C)C[C@@H]2Oc3c(NC(=O)Nc4ccc(C(F)(F)F)cc4)cccc3C(=O)N([C@H](C)CO)C[C@@H]2C)cc1	nt	114*	-2
C[C@H]1CN([C@@H](C)CO)C(=O)Cc2cc(NC(=O)CCCCCC(=O)Nc3ccccc3N)ccc2O[C@H]1CN(C)CC1CCCCC1	nt	138*	-1
CC(C)(C)c1cc(C(=O)CSc2nc3ccccc3[nH]2)cc(C(C)(C)C)c1O	1	102*	nt
CCc1c(C)sc(NC(=O)c2ccc(Cn3nc(C)c(Cl)c3C)o2)c1C(N)=O	-8	47	-3
O=C(O)CSc1n[nH]c(-c2cccs2)n1	3	13	4
C[C@@H]1CN([C@@H](C)CO)C(=O)c2cc(NC(=O)Nc3ccc(C(F)(F)F)cc3)ccc2O[C@@H]1CN(C)Cc1ccc(C(=O)O)cc1	-2	6	3
Cc1ccc(S(=O)(=O)N2CCN(c3ccc([N+](=O)[O-])c(NCc4ccco4)c3)CC2)cc1C	2	57	2
COc1cccc(S(=O)(=O)NCc2ccc(C(=O)O)cc2)c1	2	-20	1
CCOC(=O)c1cc(NC(=O)CSc2nc3ccccc3c(=O)[nH]2)ccc1Cl	1	10	nt
NC[C@@H]1O[C@H](C23CC4CC(CC(C4)C2)C3)Cc2c1ccc(O)c2O	-2	107*	nt
CNC(=O)c1cnc2cc(Cl)ccc2c1OC	nt	5	0
Cc1ccc(S(=O)(=O)N(C)C[C@H]2Oc3ccc(NC(=O)Nc4ccc(C(F)(F)F)cc4)cc3C(=O)N([C@@H](C)CO)C[C@@H]2C)cc1	2	-5	0
COc1ccc(OC)c(S(=O)(=O)Nc2cc([N+](=O)[O-])ccc2C)c1	0	16	1
C[C@H]1CN([C@@H](C)CO)C(=O)c2cccc(NC(=O)Nc3ccc(C(F)(F)F)cc3)c2O[C@H]1CN(C)Cc1ccc(-c2ccccc2)cc1	nt	52	-4
Cc1ccc(-n2c(SCC(=O)Nc3cccc(F)c3)nc3ccccc3c2=O)cc1	4	11	-1
COC(=O)c1ccccc1NC(=O)c1ccc(Cl)c(S(=O)(=O)Nc2ccc(C)cc2C)c1	-1	7	0
COc1ccc(CN2C(=O)C(O)(CC(=O)c3ccc(Cl)s3)c3ccccc32)cc1OC (stereo not drawn)	1	109*	nt
C[C@@H]1CN([C@@H](C)CO)C(=O)c2cc(NC(=O)NC3CCCCC3)ccc2O[C@H]1CN(C)Cc1ccc(-c2ccccc2)cc1	nt	100*	-1
O=C(Nc1ccccc1)OC1CCCC1	nt	36	0
C[C@@H]1CN([C@@H](C)CO)C(=O)Cc2cc(NC(=O)NC3CCCCC3)ccc2O[C@@H]1CN(C)Cc1ccncc1	8	-1	-1
C[C@H](CO)N1C[C@H](C)[C@H](CN(C)Cc2ccc(Cl)c(Cl)c2)Oc2c(NS(=O)(=O)c3ccc(F)cc3)cccc2C1=O	nt	91*	-3
COC(=O)c1ccccc1S(=O)(=O)/C(C#N)=C/Nc1nc(C)cc(C)n1	nt	33	0

Assay outcomes as filed in PubChem.
